Measurements as given in PubChem BioAssay.
Values without a mark were called inactive. No rule for the calls is given here.

molecular target: Pantothenate synthetase (Mycobacterium tuberculosis (strain ATCC 25618 / H37Rv)) (UniProt P9WIL5); assay: Recombinant Mtb pantothenate synthetase (PanC) inhibitors, coupled enzyme, confirmatory (AID 375); details: coupled enzyme assay; at 10 µM, stronger effect = higher value;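 also: 0% = full reaction with vehicle and 100% = no enzyme background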
Sequence (P9WIL5 whole entry, looked up): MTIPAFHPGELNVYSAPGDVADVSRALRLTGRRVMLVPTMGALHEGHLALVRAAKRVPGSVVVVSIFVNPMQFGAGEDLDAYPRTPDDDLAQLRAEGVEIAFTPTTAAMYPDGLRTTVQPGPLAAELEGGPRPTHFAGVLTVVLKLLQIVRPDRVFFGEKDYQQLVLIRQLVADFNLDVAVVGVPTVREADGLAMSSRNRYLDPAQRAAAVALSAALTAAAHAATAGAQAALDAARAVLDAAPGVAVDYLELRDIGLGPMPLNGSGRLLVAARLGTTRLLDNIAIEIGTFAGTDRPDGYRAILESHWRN

SMILES | inhibition [%]
CC(C)NC(=O)c1ccccc1NC(=O)CCS(=O)(=O)Cc1ccccc1 | 2
COc1ccc(CCNC(=O)C2CCCN(c3nn4c(=O)cc(C)nc4s3)C2)cc1OC (stereo not given) | 0
COCCN1CN(S(=O)(=O)c2ccccc2)c2nc3ccccc3nc21 | 0
COc1ccc(Nc2nc(-c3sc(N)nc3C)cs2)cc1 | 3
CC(=O)NC(=O)NC1CSCC1OC(C)=O (stereo not given) | 4
CC(=O)N1CN(C2CCCC2)Cc2c1sc1c2CCCC1 | 0
O=C(COC(=O)C1=COCCO1)Nc1ccccc1Oc1ccccc1 | 1
C=CCNc1nnc(SC2CC(=O)N(c3ccc(OC)cc3)C2=O)s1 (stereo not given) | 0
CCN(CCO)C1CC(=O)N(c2ccccc2C)C1=O (stereo not given) | 0
COC(=O)Cn1c2ccccc2c2nc(C)sc21 | 0
Cc1cccc(-n2ncc3c(NCc4cccs4)ncnc32)c1 | 0
CCOC(=O)c1ccccc1NC(=O)c1cc2sccc2n1C | 2
COc1cc(/C=N/n2cnnc2)ccc1OCC(=O)N1CCOCC1 | 0
Cc1csc(NC(=O)Nc2cccc(Cl)c2)n1 | 0
Cc1cc(NC(=O)Cc2c(F)cccc2Cl)no1 | 10
CCCCOc1cc(C(=O)NCCN(CC)CC)c2ccccc2n1 | 0
CC1=C(C(=O)Nc2ccccc2C)C2(CCCC2)C(C(N)=O)C(=O)N1 (stereo not given) | 0
Cc1ccc(NC(=O)c2ccco2)c(NC(=O)c2cccs2)c1 | 0
O=C(CN(CC1CCCO1)C(=O)CCC(=O)Nc1ccccn1)NCC1CCCO1 (stereo not given) | 8
CC1(C)NC(=O)N(CCOc2cccc(Cl)c2Cl)C1=O | 0

SMILES | inhibition [%]
Cc1ccc(Cn2c(=N)c(C(=O)NCc3ccco3)cc3c(=O)n4ccccc4nc32)cc1 | 1
Cc1cc(Nc2ccc(N3CCC(C)CC3)cc2)n2ncnc2n1 | 0
FC(F)(F)C(F)(F)C(F)(F)c1nnc2ccc(N3CCOCC3)nn12 | 3
COc1ccc(N2CCN(CCCNC(=O)C3CCCN(S(=O)(=O)c4cnc[nH]4)C3)CC2)cc1 (stereo not given) | 0
CCOC(=O)CSc1nc2cc(C(=O)N3CCC(C(N)=O)CC3)ccc2c(=O)n1-c1ccccc1 | 0
Cc1ccc(-n2nnnc2SCC(=O)c2cc(C)n(CC3CCCO3)c2C)cc1 (stereo not given) | 0
CN(C)CCCn1c(N)c(C#N)c2nc(C#N)c(C#N)nc21 | 0
Cc1nnc(NC(=O)CSc2nnc(-c3ccc(S(=O)(=O)N4CCCC4)cc3)n2C)s1 | 8
O=C(NC1CC1)c1ccc(S(=O)(=O)NCC2CCCCC2)cc1 | 0
N#CC(C(=O)CCN1C(=O)C2CC=CCC2C1=O)c1nc2ccccc2[nH]1 (stereo not given) | 0
COc1ccc(OC)c2[nH]c(=O)c(CCNC(=O)CC(C)C)cc12 | 2
CCCNc1nc(N2CCOCC2)nc(N2CCOCC2)n1 | 0
COc1cc(OC)c2c(c1)OC(c1ccc(OC)c(OC)c1)C(O)C2=O (stereo not given) | 1
N#Cc1cnc(SCC(=O)c2ccccc2)nc1N | 2
N#Cc1cnn(Cc2ccc(Cl)cc2)c1N | 0
O=C(c1nn2cccnc2c1Cl)N1CCN(c2ccccc2)CC1 | 6
COc1ccc2c(C(F)(F)F)cc(=O)oc2c1C | 1
CC(=O)Nc1ccccc1-c1nc2ccc(C(=O)N3CCN(c4ccccc4)CC3)cc2[nH]c1=O | 7
O=C(Nc1cccc(OCC(=O)N2CCOCC2)c1)C1CCCCC1 | 0
C=CCOc1ccc(/C(O)=C2\C(=O)C(=O)N(CCOC)C2c2cccnc2)cc1 (stereo not given) | 0
